Experimental data published in PubChem BioAssay (NCI).
About 83,000 compounds went through this panel and 20% of them were active in at least one assay; those are over-represented in the sample as a whole.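 Treatment: one concentration, 48 hours, 96-well format. Scoring: percent growth, with anything below 10 considered active.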 Unmarked numbers belong to inactive results. Active and inactive are the calls of the source.

Key:
Experiment in all cases: NCI-60 one-dose screen, 48 h (100 = growth as untreated, 0 = no growth, -100 = all killed)
Details in all cases: 10 µM unless noted
DU-145 prostate = system: DU-145 prostate
K-562 leukemia = system: K-562 leukemia
MALME-3M melanoma = system: MALME-3M melanoma
MDA-MB-231 breast = system: MDA-MB-231 breast
RXF 393 renal = system: RXF 393 renal
SF-268 CNS = system: SF-268 CNS
SF-295 CNS = system: SF-295 CNS
SF-539 CNS = system: SF-539 CNS
UACC-257 melanoma = system: UACC-257 melanoma
M14 melanoma = system: M14 melanoma
HCT-15 colon = system: HCT-15 colon
HT29 colon = system: HT29 colon
SNB-75 CNS = system: SNB-75 CNS
SNB-19 CNS = system: SNB-19 CNS
U251 CNS = system: U251 CNS
PC-3 prostate = system: PC-3 prostate
SK-MEL-5 melanoma = system: SK-MEL-5 melanoma
UACC-62 melanoma = system: UACC-62 melanoma
LOX IMVI melanoma = system: LOX IMVI melanoma
SK-MEL-28 melanoma = system: SK-MEL-28 melanoma

Row | SMILES | growth (DU-145 prostate) | growth (K-562 leukemia) | growth (MALME-3M melanoma) | growth (MDA-MB-231 breast) | growth (RXF 393 renal) | growth (SF-268 CNS) | growth (SF-295 CNS) | growth (SF-539 CNS) | growth (UACC-257 melanoma) | growth (M14 melanoma) | growth (HCT-15 colon) | growth (HT29 colon) | growth (SNB-75 CNS) | growth (SNB-19 CNS) | growth (U251 CNS) | growth (PC-3 prostate) | growth (SK-MEL-5 melanoma) | growth (UACC-62 melanoma) | growth (LOX IMVI melanoma) | growth (SK-MEL-28 melanoma)
1 | CCN(CC)c1ccc2cc(NC(=O)OCCNC(=O)CCNC(=O)[C@H](CC(C)C)NC(=O)C(C)(C)NC(=O)C(C)(C)NC(=O)[C@H](CC(C)C)NC(=O)CCNC(=O)C(C)(C)NC(=O)[C@H](CC(C)C)NC(=O)CCNC(=O)[C@@](C)(CC)NC(=O)[C@H](C)NC(=O)CCNC(=O)C(C)(C)NC(=O)[C@H](C)NC(=O)[C@@H]3CCCN3C(=O)[C@@](C)(CC)NC(=O)[C@H](Cc3ccccc3)NC(=O)C3CCCN3C(=O)C(C)(C)NC(=O)C3CCCN3C(=O)C(C)(C)NC(C)=O)c(=O)oc2c1 (stereo not given in full) | -100% (active) | -59.5% (active) | -80.4% (active) | -83.2% (active) | -82% (active) | -94.6% (active) | -84.7% (active) | -84.7% (active) | -89.4% (active) | -79.4% (active) | -93.3% (active) | -81.4% (active) | -91.6% (active) | -76.5% (active) | -85.6% (active) | -91.2% (active) | -100% (active) | -76.2% (active) | -85% (active) | -84.1% (active)
2 | O=c1cc(-c2ccccc2)oc2cc(OCc3cn(Cc4ccc(F)cc4)nn3)cc(O)c12 | 65.8% [100 µM] | 109% [100 µM] | 6.44% [100 µM] (active) | 12% [100 µM] | 9.11% [100 µM] (active) | 14.4% [100 µM] | 10.4% [100 µM] | 1.1% [100 µM] (active) | 86.3% [100 µM] | 65.9% [100 µM] | 94.4% [100 µM] | 100% [100 µM] | -65.9% [100 µM] (active) | -32.7% [100 µM] (active) | -16.9% [100 µM] (active) | 76% [100 µM] | 84.5% [100 µM] | 53.2% [100 µM] | 78.5% [100 µM] | 93.6% [100 µM]
3 | C=C(C)[C@@H]1CC[C@]2(C)[C@H](CC=C3[C@@H]4[C@@H](C)[C@H](C)CC[C@]4(C(N)=O)CC[C@]32C)[C@@]1(C)CCC#N | -0.419% [100 µM] (active) | 7.42% [100 µM] (active) | -65.5% [100 µM] (active) | -55.4% [100 µM] (active) | -72.2% [100 µM] (active) | 15.2% [100 µM] | 5.51% [100 µM] (active) | -63.1% [100 µM] (active) | -11.4% [100 µM] (active) | -3.77% [100 µM] (active) | 9.25% [100 µM] (active) | -32.6% [100 µM] (active) | -5.4% [100 µM] (active) | 16.2% [100 µM] | -59.3% [100 µM] (active) | 12.2% [100 µM] | -87.9% [100 µM] (active) | -63.9% [100 µM] (active) | -92.9% [100 µM] (active) | -67.8% [100 µM] (active)
4 | Cc1cc[n+](CCCCCCCCCC[n+]2ccc(C)cc2)cc1 | 93.7% | 79.8% | 113% | 105% | 127% | 93.4% | 73.1% | 99.2% | 106% | 97.7% | 103% | 84.3% | 95.3% | 104% | 105% | 87.6% | 92.8% | 92.6% | 91.4% | 101%
5 | Cn1cc(-c2noc(-c3cn(C)c4ncccc34)n2)c2cc(Cl)ccc21 | 103% | 87.4% | 90.7% | 70.4% | 121% | 82.9% | 99.2% | 56.6% | 103% | 91.6% | 92.8% | 83.1% | 101% | 100% | 95.6% | 89.3% | 94.7% | 93.1% | 93.4% | 93%
6 | CC(C)C1=NOC(=O)C1=Cc1cn(-c2ccccc2)nc1-c1ccc(Cl)cc1 | 94.3% | 42.8% | 93.2% | 97% | 58.2% | 99.3% | 96.9% | 75.9% | 105% | 76.4% | 64.9% | 67.9% | 83.8% | 86% | 71.1% | 78.7% | 83.2% | 75.6% | 6.02% (active) | 84.9%
7 | CNC(=O)c1cc(Oc2cccc3nc(NC(=O)Nc4cc(C(F)(F)F)cc(C(F)(F)F)c4)ccc23)ccn1 | 45.4% | 71.9% | 21.3% | 23.3% | 27.5% | 36.1% | 30.3% | 38.9% | 57.7% | 35.5% | 71.1% | 16% | -23.7% (active) | 38.8% | -34.9% (active) | 52.8% | 59.9% | 41.4% | 12.7% | 33.2%
